Assay [1] can be described thus: Nuclear factor erythroid 2-related factor 2/antioxidant responsive element (Nrf2/ARE) small molecule agonists: qHTS cell viability counter screen in human keratinocytes (AID 1919968; active means well fitted curve in the direction sought with a large enough effect in the repeat runs; an effect the other way counts as inactive or inconclusive; further: nearly all actives have a fitted effect of over 55% in size). In a few lines:
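CellTiter-Fluor fluorescence, read 1 h after reagent, gave viability in the same wells as the ARE-luciferase assay. KeratinoSens cells (1,500/well) had 23 h compound exposure at 37 C/5% CO2 following 5 h plating.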
(qHTS replaces the single test concentration by a dilution series.)

Assay [2] is described as follows: Nuclear factor erythroid 2-related factor 2/antioxidant responsive element (Nrf2/ARE) small molecule agonists: luciferase reporter gene qHTS assay in human keratinocytes (AID 1919969; further: nearly all actives have a fitted effect of over 35% in size; further: potency means the concentration at half of the fitted maximal effect). (In general: In a reporter assay the amount or activity of a reporter protein is the signal.)
The target of assay [3] is Gonadotropin-releasing hormone receptor (Homo sapiens) (UniProt P30968). Briefly: Human gonadotropin-releasing hormone receptor (GnRHR) small molecule agonists, calcium flux assay in GnRHR-HEK293 cells (AID 1920063). Further: nearly all actives have a fitted effect of over 35% in size. In outline:
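Agonist mode: compounds at 15 concentrations, in triplicate, went onto calcium dye-loaded GnRHR-HEK293 cells. Intracellular calcium was then followed as 480/540 nm fluorescence at 1 s intervals over 3 min.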
(In general: A change in cytosolic calcium serves as a functional read-out for many receptors and channels.)

For assay [4], the target named is KiSS-1 receptor (Homo sapiens) (UniProt Q969F8). Briefly: Human kisspeptin (KISS1R) small molecule agonists, calcium flux assay in KISS1R-HEK293 cells (AID 1920064; active means well fitted curve in the direction sought with a large enough effect in the repeat runs; an effect the other way counts as inactive or inconclusive). In outline:
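Agonist mode: intracellular calcium rise tracked at 1 s intervals over 3 min (480/540 nm) immediately after compound addition to dye-loaded KISS1R-HEK293 stable cells. Each compound tested at 15 concentrations in triplicate.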

A short description of assay [5]: G protein-coupled receptor (GPCR) small molecule agonists, calcium flux assay: HEK293 wild type cell line counter screen (AID 1920065). In a few lines:
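Calcium flux counter screen: compound added in agonist mode at 15 concentrations in triplicate to dye-loaded parental HEK293 cells. Fluorescence (480/540) read kinetically for 3 min; ATP served as positive control.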

Assay [6] can be described thus: p53 small molecule agonists, cell-based qHTS assay with human liver microsomes: qHTS cell viability counter screen (AID 1963579). Further: nearly all actives have a fitted effect of over 45% in size. In a few lines: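 Viability of p53RE-bla cells is measured as CellTiter-Glo luminescence following a 16 h, 37 C incubation with compound, liver microsomes from human donors and NADPH.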
The nature of assay [7]: p53 small molecule agonists, cell-based qHTS assay with rat liver microsomes: qHTS cell viability counter screen (AID 1963580). Further: nearly all actives have a fitted effect of over 45% in size. In a few lines:
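Counter screen for cytotoxicity under metabolic activation: rat liver microsomes and NADPH, 0.5 mg/mL final each, added with compounds to p53RE-bla HCT-116 cells; 16 h at 37 C, then ATP luminescence read.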

Assay [8] in a line: p53 small molecule agonists, cell-based qHTS assay: qHTS cell viability counter screen (AID 1963581). Further: nearly all actives have a fitted effect of over 45% in size. In a few lines: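 Counter screen read by CellTiter-Glo luminescence (ATP content, 30 min at room temperature), run in the same wells as the beta-lactamase reporter read. HCT-116 p53RE-bla cells saw compounds for 16 h at 37 C.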
For assay [9], the target named is 5-hydroxytryptamine receptor 2A (Homo sapiens) (UniProt P28223). Briefly: 5-hydroxytryptamine receptor 2A (HTR2A) small molecule antagonists, cell-based qHTS assay (AID 1963586). Further: nearly all actives have a fitted effect of over 45% in size. In a few lines:
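CHO cells stably expressing human HTR2A were plated for 18 h at 37 C, then loaded with calcium dye for 1 h. Compounds were preincubated 5 min at room temperature before DOI (4 nM solution) was added. Kinetic fluorescence was read for 3 min.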

The target is the same in assay [10]. Briefly: 5-hydroxytryptamine receptor 2A (HTR2A) small molecule agonists, cell-based qHTS assay (AID 1963587). Further: nearly all actives have a fitted effect of over 30% in size. In a few lines: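 HTR2A-CHO cells, plated 18 h at 37 C/5% CO2, dye-loaded 1 h at 37 C; compounds in DMSO added by pin tool (agonist mode). Intracellular calcium flux read as kinetic fluorescence on FDSS over 2 min at 1 s intervals.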
Assay [11] deals with Muscarinic acetylcholine receptor M1 (Homo sapiens) (UniProt P11229). Briefly: Cholinergic receptor muscarinic 1 (CHRM1) small molecule antagonists, cell-based qHTS assay (AID 1963588). Further: nearly all actives have a fitted effect of over 40% in size. Further: potency means the concentration at half of the fitted maximal effect. In a few lines:
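Compounds were tested at 15 concentrations in three independent runs. Dye-loaded CHRM1-CHO cells were exposed 5 min at room temperature before stimulation by acetylcholine added at 50nM. Intracellular calcium was read kinetically on FDSS for 3 min.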

For assay [12] the target is unchanged. Briefly: Cholinergic receptor muscarinic 1 (CHRM1) small molecule agonists, cell-based qHTS assay (AID 1963589). Further: nearly all actives have a fitted effect of over 35% in size. In outline: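 Agonist-mode calcium-flux screen: compounds at 15 concentrations, three independent runs, were pin-transferred onto dye-loaded human CHRM1-CHO cells. Fluorescence was then recorded kinetically every second over minutes.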
Assay [13] is described as follows: cAMP Responsive Elements (CRE) small molecule agonists, cell-based qHTS assay (AID 1963590). In outline: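 Agonist mode: compound added to CRE-bla HEK 293T cells (2,000/well, 18 h after plating) for 3 h at 37 C/5% CO2. Reporter activity detected via FRET beta-lactamase substrate, 2 h room-temperature loading.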
Assay [14] in a line: cAMP Responsive Elements (CRE) small molecule antagonists, cell-based qHTS assay (AID 1963591; active means well fitted inhibition curve with a large enough effect in the signal ratio in the repeat runs, not every such curve was filed as active; the % refers to the signal ratio). In a few lines:
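Antagonist mode: compounds are added alongside the adenylyl cyclase activator NKH477 (0.25 uM final) to CRE-bla HEK293T cells for 3 h. LiveBLAzer FRET substrate, 2 h at room temperature, reports bla expression.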

Assay [15] deals with Beta-2 adrenergic receptor (Homo sapiens) (UniProt P07550). Briefly: Adrenergic beta2 receptor (ADRB2) small molecule antagonists, cell-based qHTS assay (AID 1963592). Further: series mostly up to about 92 µM; nearly all actives have a fitted effect of over 50% in size. In outline: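 Assay format: CHO-ADRB2 cells, 18-20hr seeding at 37C/5% CO2, then compound plus 1nM isoproterenol agonist mix for 0.5hr RT. Homogeneous time-resolved fluorescence cAMP detection after 1hr, expressed as 665/615 nm ratio.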
Chain of Beta-2 adrenergic receptor (Homo sapiens) (P07550 whole entry, looked up): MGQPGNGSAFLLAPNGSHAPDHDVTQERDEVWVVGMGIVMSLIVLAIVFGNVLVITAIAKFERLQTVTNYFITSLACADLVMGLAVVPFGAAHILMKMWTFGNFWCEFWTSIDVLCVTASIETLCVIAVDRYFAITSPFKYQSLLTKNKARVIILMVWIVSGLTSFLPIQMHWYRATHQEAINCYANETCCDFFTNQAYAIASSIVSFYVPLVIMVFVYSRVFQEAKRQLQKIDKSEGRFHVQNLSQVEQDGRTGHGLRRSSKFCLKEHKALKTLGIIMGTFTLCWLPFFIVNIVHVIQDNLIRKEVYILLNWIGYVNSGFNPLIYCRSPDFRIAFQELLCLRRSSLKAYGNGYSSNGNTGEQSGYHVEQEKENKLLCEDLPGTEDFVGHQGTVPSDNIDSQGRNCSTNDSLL

The target is the same in assay [16]. Briefly: Adrenergic beta2 receptor (ADRB2) small molecule agonists, cell-based qHTS assay (AID 1963593).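 Further: CHO cells stably overexpressing human ADRB2.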 In a few lines: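 CHO cells stably over-expressing ADRB2 were plated overnight at 37C, then dosed with compounds plus a stimulation mix containing 100uM IBMX and 25uM Ro-20-1724 for 0.5hr at room temperature. cAMP was measured by HTRF competition, 1hr.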

Assay [17] addresses D(2) dopamine receptor (Homo sapiens) (UniProt P14416). Briefly: Dopamine D2 receptor (DRD2) small molecule agonists, cell-based qHTS assay (AID 1963594). Further: nearly all actives have a fitted effect of over 35% in size. In outline: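 HEK293 cells stably expressing DRD2 were cultured 24 h at 37 C, then given Ro20-1724 (0.1 mM final) and compounds for 10 min at room temperature. NKH477 (200nM) was then added for 30 min. cAMP was read by HTRF.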

For assay [18] the target is unchanged. Briefly: Dopamine D2 receptor (DRD2) small molecule antagonists, cell-based qHTS assay (AID 1963595; active means well fitted inhibition curve with a large enough effect in the signal ratio in the repeat runs, with a control signal flat; the % refers to the signal ratio). In a few lines:
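Readout: HTRF cAMP, cAMP-d2 competing with cellular cAMP for anti-cAMP cryptate, read after 1 h. Cells: DRD2-HEK293. Conditions: 0.1 mM Ro20-1724, 12 nM quinpirole, 200 nM NKH477, 30 min RT.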

A number with no mark means an inactive call. Results filed as inconclusive are left out. Calls of active or inactive are those of the source. Unless noted, the call rests on the fitted dose curve.
On the % scale 0 is the no-effect control and ±100 the full control effect.

Chain of KiSS-1 receptor (Homo sapiens) (Q969F8 whole entry, looked up): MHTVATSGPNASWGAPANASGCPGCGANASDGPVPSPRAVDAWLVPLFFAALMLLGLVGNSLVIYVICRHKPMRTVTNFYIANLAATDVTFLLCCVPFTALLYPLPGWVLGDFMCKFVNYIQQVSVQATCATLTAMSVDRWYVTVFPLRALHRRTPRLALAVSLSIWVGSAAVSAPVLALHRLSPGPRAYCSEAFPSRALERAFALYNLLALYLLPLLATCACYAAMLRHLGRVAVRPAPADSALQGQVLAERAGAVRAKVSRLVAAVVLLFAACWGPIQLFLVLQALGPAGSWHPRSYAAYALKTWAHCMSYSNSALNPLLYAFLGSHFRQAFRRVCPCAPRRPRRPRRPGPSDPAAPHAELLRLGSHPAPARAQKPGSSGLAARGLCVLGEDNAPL
Chain of 5-hydroxytryptamine receptor 2A (Homo sapiens) (P28223 whole entry, looked up): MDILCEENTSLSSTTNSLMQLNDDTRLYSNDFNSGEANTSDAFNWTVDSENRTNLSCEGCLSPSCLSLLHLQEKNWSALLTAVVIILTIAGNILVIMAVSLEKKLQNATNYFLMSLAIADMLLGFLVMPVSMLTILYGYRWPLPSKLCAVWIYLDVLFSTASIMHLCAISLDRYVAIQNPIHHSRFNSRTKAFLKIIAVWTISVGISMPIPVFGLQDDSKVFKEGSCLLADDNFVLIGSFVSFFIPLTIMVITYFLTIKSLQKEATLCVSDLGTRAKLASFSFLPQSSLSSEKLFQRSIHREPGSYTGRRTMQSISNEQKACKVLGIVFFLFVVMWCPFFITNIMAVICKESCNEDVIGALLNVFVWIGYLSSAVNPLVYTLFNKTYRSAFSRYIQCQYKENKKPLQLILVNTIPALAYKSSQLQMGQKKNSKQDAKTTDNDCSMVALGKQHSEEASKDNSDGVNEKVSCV
Chain of Gonadotropin-releasing hormone receptor (Homo sapiens) (P30968 whole entry, looked up): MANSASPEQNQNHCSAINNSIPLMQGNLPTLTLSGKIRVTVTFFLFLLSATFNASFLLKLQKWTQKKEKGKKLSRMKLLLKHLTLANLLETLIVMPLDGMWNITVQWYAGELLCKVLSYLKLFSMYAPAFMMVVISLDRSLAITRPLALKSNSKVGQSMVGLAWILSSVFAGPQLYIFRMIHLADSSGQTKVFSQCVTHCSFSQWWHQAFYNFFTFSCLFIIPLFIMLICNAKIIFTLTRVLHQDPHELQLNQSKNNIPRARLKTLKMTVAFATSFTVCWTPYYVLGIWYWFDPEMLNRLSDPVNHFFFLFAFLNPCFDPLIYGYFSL
Chain of D(2) dopamine receptor (Homo sapiens) (P14416 whole entry, looked up): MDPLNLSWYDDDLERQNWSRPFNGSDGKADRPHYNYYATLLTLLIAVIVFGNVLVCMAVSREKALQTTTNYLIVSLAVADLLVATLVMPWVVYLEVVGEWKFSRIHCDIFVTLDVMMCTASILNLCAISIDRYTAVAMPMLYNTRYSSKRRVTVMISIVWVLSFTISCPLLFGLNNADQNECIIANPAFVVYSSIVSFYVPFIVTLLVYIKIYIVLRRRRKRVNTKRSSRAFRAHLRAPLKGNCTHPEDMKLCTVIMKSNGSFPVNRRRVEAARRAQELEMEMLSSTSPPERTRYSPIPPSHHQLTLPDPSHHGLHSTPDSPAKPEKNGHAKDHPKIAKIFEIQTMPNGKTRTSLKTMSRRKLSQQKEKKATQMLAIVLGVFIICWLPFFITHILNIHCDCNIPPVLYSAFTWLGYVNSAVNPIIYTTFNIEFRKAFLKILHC
Chain of Muscarinic acetylcholine receptor M1 (Homo sapiens) (P11229 whole entry, looked up): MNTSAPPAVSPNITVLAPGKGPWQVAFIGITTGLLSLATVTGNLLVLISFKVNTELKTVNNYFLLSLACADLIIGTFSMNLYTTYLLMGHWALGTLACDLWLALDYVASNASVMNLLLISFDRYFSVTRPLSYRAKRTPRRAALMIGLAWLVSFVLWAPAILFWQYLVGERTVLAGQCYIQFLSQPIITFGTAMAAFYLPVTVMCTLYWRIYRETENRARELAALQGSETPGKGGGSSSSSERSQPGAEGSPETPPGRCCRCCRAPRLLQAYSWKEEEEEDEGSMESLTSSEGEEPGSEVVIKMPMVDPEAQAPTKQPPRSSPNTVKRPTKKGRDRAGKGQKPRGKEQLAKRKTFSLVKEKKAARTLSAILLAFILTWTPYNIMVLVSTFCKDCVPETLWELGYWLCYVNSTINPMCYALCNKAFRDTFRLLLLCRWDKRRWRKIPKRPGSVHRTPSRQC

`CCO[Si](CCC1CCC2OC2C1)(OCC)OCC` (centres undefined): the Potency entry in assay [1], in [2], in assay [3], in [4], in [5] and in assay [6] was “inactive” in each case. In addition, the Potency result in assay [7], in [8], in [9], in assay [10], in assay [11] and in [12] was “inactive” in each case. In addition, the Potency entry in [13], in [14], in assay [15], in assay [16], in assay [17] and in assay [18] was “inactive” throughout.
With `CCCC(=O)OCCC(C)CCC=C(C)C` (centres undefined), the Potency result in assay [1], in assay [2], in assay [3], in assay [4], in assay [5] and in assay [6] was “inactive” throughout. For the same molecule, the Potency result in assay [7], in assay [8], in [9], in assay [10], in assay [11] and in assay [12] was “inactive” throughout. For the same molecule, the Potency result in assay [13], in [14], in assay [15], in [16], in assay [17] and in assay [18] was “inactive” in each case.
In the case of `CCOc1ccc2nc(S(N)(=O)=O)sc2c1`, the Potency result in [1], in assay [3], in assay [4], in [5], in assay [6] and in assay [7] was “inactive” throughout. Moreover, the Potency result in assay [8], in assay [9], in assay [10], in [11], in [12] and in assay [13] was “inactive” each time. The Potency result in assay [14], in [15], in assay [16], in [17] and in assay [18] was “inactive” throughout. The Potency in [2] was 6.68 µM (active).
In the case of `Nc1ccc2cc(S(=O)(=O)O)cc(O)c2c1N=Nc1ccccc1C(F)(F)F`, the Potency result in [1], in assay [2], in assay [3], in assay [4], in [5] and in assay [6] was “inactive” throughout. The Potency result in [7], in [8], in [9], in [10], in assay [11] and in assay [12] was “inactive” in each case. The Potency entry in assay [13], in assay [14], in [15], in [16], in assay [17] and in [18] was “inactive” throughout.
On to `CC(O)CN` (centres undefined), for which the Potency result in assay [1], in assay [2], in [3], in assay [4], in [5] and in assay [6] was “inactive” each time. In addition, the Potency result in assay [7], in assay [8], in [9], in [10], in assay [11] and in [12] was “inactive” throughout. Further, the Potency result in [13], in assay [14], in assay [15], in assay [16], in assay [17] and in [18] was “inactive” each time.
Regarding `CC(C)(C)C(O)/C=C/c1ccc2c(c1)OCO2` (centres undefined), the Potency entry in assay [1], in assay [2], in assay [3], in assay [4], in assay [5] and in assay [6] was “inactive” each time. For the same molecule, the Potency entry in assay [7], in assay [8], in assay [9], in [10], in [11] and in assay [12] was “inactive” throughout. In addition, the Potency entry in assay [13], in assay [14], in [15], in [16], in assay [17] and in assay [18] was “inactive” throughout.
In the case of `NCCCC(N)(C(=O)O)C(F)F` (centres undefined), the Potency result in assay [1], in assay [2], in assay [3], in assay [4], in assay [5] and in assay [6] was “inactive” each time. The Potency result in assay [7], in [8], in assay [9], in [10], in [12] and in assay [13] was “inactive” throughout. In addition, the Potency result in assay [14], in assay [15], in assay [16], in assay [17] and in assay [18] was “inactive” in each case. For the same molecule, the Potency in assay [11] was 0.163 µM (active).
As to `c1ccc(-c2ccc(-c3ccccc3)cc2)cc1`, the activity change, negative = cytotoxicity in assay [1] was 1.35% [at 19 µM]; in [6], 5.03% [at 13.5 µM]; in assay [7] it was -3.67% [at 13.5 µM]; in assay [8], -12.2% [at 13.5 µM]. In addition, in assay [2], the activity, positive = activation is 16.6% [at 19 µM]. The activity change in assay [3] was 1.83% [at 11.8 µM, stronger effect = higher value]. Further, the activation in assay [4] was 1.85% [at 15.8 µM]; in [5], 0.1% [at 11.8 µM]; in assay [10], 13.6% [at 15.9 µM]; in assay [12], 0.405% [at 15.8 µM]; in assay [13], -0.166% [at 19 µM]; in assay [16], 7.35% [at 19 µM]. The activation in assay [17] was 2.85% [at 19 µM]. Besides, the activity, negative = inhibition was -2.25% [at 12.7 µM] in assay [9] and 9.45% [at 12.6 µM] in assay [11]. Moreover, the activity change, negative = inhibition in [14] is -3.34% [at 18.9 µM]; in [15] it was 0.791% [at 19 µM]; in [18] it was 0.516% [at 18.9 µM].
